Shiga inhibitor: blocks Shiga toxin action in Vero cells; Vero cells, Shiga toxin protein synthesis inhibition reporter; inhibition, % at 38.7 µM; 290,000 compounds, 9.2% hits; in the data active means inhibition mostly above about 28%, no sharp cut-off; inactive means mostly below about 43%; further: 0% is about no effect
FMDV inh: blocks foot and mouth disease virus; Potency, µM (titrated, usually from 57.9 µM), for inactives: at the top dose activity change, negative = inhibition, actives largely listed as inhibitors; FMDV antiviral cell-based qHTS; 410,000 compounds, 1.2% hits; calls by dose curve; tested in HEK293T cells; further: read-out not given here; potency means the concentration at half of the fitted maximal effect; on the % scale 0 is the no-effect control and ±100 the full control effect; nearly all actives have a fitted effect of over 45% in size
CHX counter: counter-screen hit for Shiga toxin inhibitors, cycloheximide | cell reporter, cycloheximide protein synthesis inhibition counterscreen | max response, % | 300,000 compounds, 12% hits; in the data active means max response mostly above about 13%, no sharp cut-off; inactive means mostly below about 14%; further: read at 38.3 µM for the half of the compounds with a filed dose; 0% is about no effect
LASV entry inh: inhibitors of Lassa virus binding or cell entry; Lassa virus pseudotype entry inhibition, cell reporter; Potency, µM (highest dose often 37.9 µM), without a hit: at the highest dose activity change, negative = inhibition, most hits filed as inhibitors; 300,000 compounds, 1.2% hits; calls by dose curve; tested in HEK293 cells; further: potency means the concentration at half of the fitted maximal effect; on the % scale 0 is the no-effect control and ±100 the full control effect; nearly all actives have a fitted effect of over 50% in size
HCV inh: inhibitors of hepatitis C virus infection; Huh7.5.1 HCVcc-Cre infection, luciferase reporter, 44 h; 340,000 compounds, 3.4% hits; Potency, µM (doses to about 41.8 µM), without a hit: top-dose activity change, negative = inhibition, most hits filed as inhibitors; AID 651820; active means well fitted inhibition curve with a large enough effect; inconclusive means small, poorly fitted or top-dose-only effect, or another doubt; inactive means no such curve, though single readings can be large or run the other way; further: potency means the concentration at half of the fitted maximal effect; on the % scale 0 is the no-effect control and ±100 the full control effect
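Compounds are dispensed onto cells plated 4 h earlier at 1,000 per well, with HCVcc-Cre virus (about 0.5 moi) added next. Following 44 h of culture, luminescent signal is measured for 15 sec after 15 min with substrate at room temperature.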
MARV entry inh: Marburg virus entry inhibition; Marburg virus pseudotyped entry inhibition, cell reporter; 300,000 compounds, 1.8% hits; Potency, µM (top dose mostly 37.8 µM), without a hit: top-dose activity change, negative = inhibition, usual class: inhibitors; calls by dose curve; tested in HEK293 cells; further: potency means the concentration at half of the fitted maximal effect; on the % scale 0 is the no-effect control and ±100 the full control effect
* = called active by the depositor; ? = inconclusive; · = not tested or not shown; [ ] = dose if it differs, or a comment. Sampled rows, rich in hits. Any-hit rate of the full collection: about 13%.

SMILES	Shiga inhibitor	FMDV inh	CHX counter	LASV entry inh	HCV inh	MARV entry inh
COc1ccc(-n2nc3ccc(NC(=O)c4c(OC)cccc4OC)cc3n2)cc1	52	16%	36*	-15%[46.1 µM]	·	?
O=[N+]([O-])c1ccc(O)c(/C=N/Nc2ccccc2Cl)c1	69*	-14%	40*	?	?	?
CC(SC1=NCCS1)C(=O)Nc1nnc(-c2ccc(F)cc2)s1 (centres undefined)	34	-8%	6	·	0%	·
CCc1ccc(/C=C(\C)C(=O)c2c(C)cc(C)[nH]c2=O)cc1	-22	8%	5	·	2%	·
O=C(O)CCN(CCC(=O)O)S(=O)(=O)c1ccccc1	-19	-18%	-3	-18%	17%	-1%
Cc1cc2oc(C(=O)NCc3ccc4c(c3)OCO4)c(C)c2cc1C	6	19%	2	?	?	-8%[46.1 µM]
O=C(CSc1ncnc2ccccc12)Nc1ccc2c(c1)OCO2	-3	0%	17	·	?	5%
O=C(O)Cc1ccc(N=Cc2c(O)ccc3ccccc23)cc1	9	-27%	-1	-15%	3%	2%
O=C(O)CS(=O)(=O)CC(=O)O	-3	15%	-4	-26%	?	?
Oc1ccc(-c2nc3ccccc3s2)cc1	32	7%	32*	·	14%	·
O=C(Nc1nc(-c2cccc3ccccc23)cs1)c1ccc2c(c1)S(=O)(=O)c1ccccc1C2=O	62*	31%	21*	7%	?	12%[46.1 µM]
COc1ccc(-c2cc3nc4c(c(=O)n3[nH]2)CCC4)cc1	37	14%	21*	11%	0%	?
Cn1c(=O)c2c(nc(-n3ccnc3)n2Cc2ccc(Cl)cc2Cl)n(C)c1=O	-7	·	-3	20%	?	?
Cc1ccnc(NC(=O)c2ccc(C(=O)c3ccccc3)cc2)c1	·	-39%	·	2.2µM*	5%	6.3µM*
Clc1ccc(CNc2ccccn2)cc1	55*	8%	31*	5%[46.1 µM]	10%	?
COc1ccc(OC)c(Nc2nc(-c3c(C)nc4ncccn34)cs2)c1	1	?	2	·	?	·
COCC(C)n1c(C)cc(C(=O)COC(=O)c2cnc(Cl)c(Cl)c2)c1C (centres undefined)	·	-22%	·	·	?	·
CC(/C=N/NC(=O)c1ccncc1)=C\c1ccccc1	52*	·	23*	-1%	9%	-6%
CCc1ccc(NC(=O)/C(C#N)=C/c2ccncc2)cc1	-16	?	-5	·	26%	·
O=C(CSCc1c(F)cccc1Cl)NCCc1ccccc1	46*	43%	21*	·	17%	·
COCCN(CCOC)S(=O)(=O)c1ccc(C(=O)Nc2nc(C)c(C(C)=O)s2)cc1	-6	44%	1	27%	9%	27%
NCCN1CCN(S(=O)(=O)c2ccc([N+](=O)[O-])cc2)C=C1c1ccc(Cl)cc1	·	-1%	·	·	-6%	·
CCCCC(=O)Nc1ccc(C(=O)OC2CCCCC2)cc1	52	-16%	32	?	?	-9%[46.1 µM]
Cc1ccc2oc(C(=O)N(Cc3ccc(N(C)C)cc3)C3CCS(=O)(=O)C3)c(C)c2c1 (centres undefined)	16	-18%	16*	?	-11%	?
COc1ccc(-c2oc3ncnc(N)c3c2-c2ccccc2)cc1	2	-6%	-4	-6%	-26%	?
SMILES	Shiga inhibitor	FMDV inh	CHX counter	LASV entry inh	HCV inh	MARV entry inh
COc1ccc(CCNS(=O)(=O)c2cn(C)c(=O)n(C)c2=O)cc1OC	2	-15%	-3	·	7%	·
CCC(=O)Nc1nc2ccc3sc(C)nc3c2s1	96*	8%	50*	-22%	-17%	?
C[C@@H]1C[C@H]2OC(=O)C3(CO3)[C@H]2[C@H](O)[C@]2(C)C(=O)C3OC3[C@@H]12 (some centres undefined)	40*	·	21*	·	·	·
O=C(Nc1cccs1)Nc1ccc(Br)cc1F	194*	19%	67*	?	?	?
N#CCCn1cc(C(=O)Nc2ccc([N+](=O)[O-])cc2)c(-c2cc3ccccc3o2)n1	-13	-17%	-4	?	?	?
COC(=O)c1cc(NC(=O)c2ccc(F)cc2)cc(C(=O)OC)c1	24	-6%	12	-9%	-24%	-9%[46.1 µM]
COc1cc(C2CC(=O)N(CC(=O)NCc3ccco3)c3ccccc3S2)cc(OC)c1OC (centres undefined)	-4	?	8	-5%	?	0%
COCCC(=O)N1CCC(Oc2ccc(C(=O)NCCC3=CCCCC3)cc2)CC1	29	-1%	19*	·	-18%	·
CCCSCCCNC(=O)CN1C(=O)COc2ccc(S(=O)(=O)N3CCC(C)CC3)cc21	·	-13%	·	-6%[46.1 µM]	·	-1%[46.1 µM]
Cc1cccc(-n2c(C)nc3cc(C(=O)NCC4CCCO4)ccc32)c1 (centres undefined)	-7	16%	-3	·	7%	·
O=C(O)c1cc(=O)c2ccccc2[nH]1	·	-5%	·	-2%	20%	?
Cc1ccc2nc(-c3ccc(NC(=O)CN4C(=O)c5ccccc5C4=O)cc3)sc2c1	108*	29%	75*	?	15%	?
CCc1noc(C)c1C(=O)Nc1nc(-c2ccc(OC)c(OC)c2)cs1	·	18µM*	·	?	?	?
CN(c1ccccc1)S(=O)(=O)c1cccc(NC(=O)CN2CCCc3ccccc32)c1	28	-8%	2	?	?	8.9µM*
O=C(Nc1ccc(Br)cc1)C1OCCc2ccccc21 (centres undefined)	51*	22%	18*	-13%	?	4%[46.1 µM]
COc1cc(NC(=O)c2cc(C3CC3)on2)c(OC)cc1Cl	5	-21%	4	·	?	·
O=C(Nc1ccccc1N1CCCC1)c1cccc(-c2cc3ccccc3oc2=O)c1	29	-9%	18*	-2%	?	-13%
Cc1cc(C)c(NC(=O)c2ccc(CN3CCc4ccccc4C3)cc2)c(C)c1	-4	?	7	16µM*	8.9µM*	?
COc1ccc(C(=O)/C=C2/Sc3cc4c(cc3N2C)OCO4)cc1	-11	3%	1	5%	?	8%
O=C(NCCOc1ccccc1)C(=O)c1c[nH]c2ccccc12	44	50%	20*	·	-12%	·
Cc1ccc(C2/C(=C(/O)c3cnn(-c4ccccc4)c3C)C(=O)C(=O)N2CCN2CCOCC2)o1 (centres undefined)	75*	27%	56*	?	6%	10%
CC(C)NC(=O)C1CCN(C2CCN(Cc3cn[nH]c3-c3ccccc3)CC2)CC1	-2	-4%	-3	-11%[46.1 µM]	8%	-3%[46.1 µM]
O=C(Cc1cccs1)Nc1ccccc1C(=O)O	21	-4%	21*	11%	12%	-6%
Cc1ccc(CNc2ccc3c(c2)OCO3)cc1	100*	15%	42*	-22%	10µM*	?
COc1ccccc1C(=O)O/N=C(\N)c1ccc(Cl)cc1	90*	48%	52*	-6%	0%	-10%
CCCCCCOC(=O)c1ccc(N)cc1	69*	15%	42*	·	-21%	-5%
N#CC(C#N)=C1C=CC=CN1/C(=C\c1ccccc1)C(=O)c1cccs1	57	?	24*	5%	-25%	7%

Screens deposited in PubChem by National Center for Advancing Translational Sciences (NCATS).
